Measurements as given in the supplement of paper PMC11150407.
Structures can show the parent of a compound that is named as a salt. About 180 (8.6%) of roughly 2,100 compounds showed an effect of 50% or more. The entries come from a sample that favours strong results as a whole.

These molecules were tested on MOLM1 and UCSD/AML1 (averaged) (assay: cell viability relative to DMSO control (POC); higher = less growth inhibition). Conditions: 1 µM; 72 h.
Procedure: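 Primary viability screen in the 3q26 EVI1-high AML cell lines MOLM1 and UCSD/AML1 (1.5e3 cells/well, 384-well), compounds at 1 uM for 72 h. ATP CellTiter-Glo read-out given as percent of viable cells over DMSO control (POC), averaged over duplicates. DMSO was the negative control and 5 uM etoposide the positive control. This mapping covers the MicroSource Spectrum and Selleck anticancer libraries (drug names).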

Row | SMILES | cell viability [%]
1 | Cc1[nH]c(/C=C2\C(=O)Nc3ccc(S(=O)(=O)N(C)c4cccc(Cl)c4)cc32)c(C)c1C(=O)N1CCN(C)CC1 | 62.8
2 | CCN(CC)CCNC(=O)c1c(C)[nH]c(/C=C2\C(=O)Nc3ccc(F)cc32)c1C [Sunitinib Malate (Sutent)] | 32.9
3 | Cc1[nH]c(/C=C2\C(=O)Nc3ccc(S(=O)(=O)Cc4c(Cl)cccc4Cl)cc32)c(C)c1C(=O)N1CCC[C@@H]1CN1CCCC1 | 92.1
4 | CC(=O)Oc1cc(-c2coc3cc(OC(C)=O)c(OC(C)=O)c(OC(C)=O)c3c2=O)cc(OC(C)=O)c1OC(C)=O | 93.9
5 | CC(=O)O[C@@H]1CC2C(C)(C)[C@H](O)C=C[C@]2(C)C2CC[C@@]3(C)[C@H](c4ccoc4)OC(=O)C4OC43[C@@]21C (stereo partly specified) | 98.8
6 | O=c1c2ccccc2oc2ccccc12 | 101
7 | CC(=O)Nc1nc(C)c(-c2ccc(Cl)c(S(=O)(=O)NCCO)c2)s1 | 56.6
8 | O=C(CCNNC(=O)c1ccncc1)NCc1ccccc1 | 90.2
9 | Nc1ccccc1NC(=O)c1ccc(CNc2nccc(-c3cccnc3)n2)cc1 [Mocetinostat (MGCD0103)] | 4.85
10 | O=C(NCO)c1cccnc1 | 106
11 | Nc1ccccc1NC(=O)c1ccc(CNC(=O)OCc2cccnc2)cc1 [Entinostat (MS-275, SNDX-275)] | 12.6
12 | COc1c2ccoc2c(OC)c2oc(=O)ccc12 | 115
13 | CC(NC(=O)c1ccccc1/N=C/c1c(O)ccc2ccccc12)c1ccccc1 (stereo unspecified) [Sirtinol] | 103
14 | CCc1cc(C(N)=S)ccn1 | 97.8
15 | CCc1ccc2c(O)c3c(cc2c1C(=O)OC)C(=O)c1c(O)ccc(O)c1C3=O | 102
16 | NC(=O)c1ccc(I)c([N+](=O)[O-])c1 [Iniparib (BSI-201)] | 103
17 | C[C@H]1COC2=C1C(=O)C(=O)c1c2ccc2c1CCCC2(C)C | 97.7
18 | C=C1C(=O)O[C@@H]2C[C@@]3(C)CCC[C@H](C)C3=C[C@H]12 | 74
19 | COc1cccc(O)c1O | 110

Row | SMILES | cell viability [%]
20 | C=CCn1c(=O)c2cnc(Nc3ccc(N4CCN(C)CC4)cc3)nc2n1-c1cccc(C(C)(C)O)n1 | 19.2
21 | CO[C@@H](C(=O)N1Cc2[nH]nc(NC(=O)c3ccc(N4CCN(C)CC4)cc3)c2C1)c1ccccc1 | 13.4
22 | CC(C(=O)O)[C@H]1CCC2C3CC=C4C[C@@H](O)CC[C@]4(C)C3CC[C@@]21C (stereo partly drawn) [3beta-HYDROXY-23,24-BISNORCHOL-5-ENIC ACID] | 109
23 | CNCc1ccccc1 | 104
24 | C=CC1=C(C)/C(=C/c2[nH]c(Cc3[nH]c(/C=C4\NC(=O)C(C)=C4C=C)c(C)c3CCC(=O)O)c(CCC(=O)O)c2C)NC1=O | 91.9
25 | C=CC(C)(O)CCC=C(C)CCC=C(C)C (mixture of isomers) | 93.6
26 | COc1cc(OC)c(/C=C/S(=O)(=O)Cc2ccc(OC)c(NCC(=O)O)c2)c(OC)c1 | 41.4
27 | NCCC(O)(P(=O)(O)O)P(=O)(O)O [Pamidronate Disodium] | 79.9
28 | COc1cc2c(cc1OC)Cc1cc(OC)c(OC)cc1Cc1cc(OC)c(OC)cc1C2 | 113
29 | CC1=CC(=O)C(C(C)C)=CC1=O | 97.2
30 | CC[C@@]1(O)C(=O)OCc2c1cc1n(c2=O)Cc2cc3cc(O)ccc3nc2-1 | 7.32
31 | CCc1c2c(nc3ccc(OC(=O)N4CCC(N5CCCCC5)CC4)cc13)-c1cc3c(c(=O)n1C2)COC(=O)[C@]3(O)CC [Irinotecan] | 13
32 | CC[C@@]1(O)C(=O)OCc2c1cc1n(c2=O)Cc2cc3c(CN(C)C)c(O)ccc3nc2-1 [Topotecan HCl] | 2.12
33 | CCc1c2c(nc3ccc(OC(=O)N4CCC(N5CCCCC5)CC4)cc13)-c1cc3c(c(=O)n1C2)COC(=O)[C@]3(O)CC [Irinotecan HCl Trihydrate (Campto)] | 15.9
34 | COc1cc(/C=C/CO)ccc1O | 87.7
35 | O=C(O)/C=C/C=C/c1ccc2c(c1)OCO2 | 109
36 | CC(=O)O[C@@H]1C[C@@]2(C)C(CC[C@@H]2C(C)=O)C2CCC3=CC(=O)CC[C@]3(C)C21 (stereo partly specified) | 91.1
37 | CC(N)C12CC3CC(CC(C3)C1)C2 (stereo unspecified) | 105
38 | COc1cc2c(cc1OC)C1(O)C(=O)c3ccc(O)c(C(=O)O)c3OC1CO2 (stereo unspecified) | 101

Row | SMILES | cell viability [%]
39 | COc1ccc2c(c1OC)OC[C@@H](c1ccc(OC)c(OC)c1OC)C2 | 113
40 | COc1cc(C)c(C(=O)Oc2cc(C)c(C(=O)O)c(O)c2C)c(O)c1C=O | 91.2
41 | C[C@H](N)C(=O)NC(Cc1ccccc1)C(=O)O (mixture of isomers) | 100
42 | CC1(C)CC2C1CC[C@]1(C)CCC3C(C(=O)O)CC(=O)O[C@@]32C1 (stereo partly specified) [3-HYDROXY-4-(SUCCIN-2-YL)-CARYOLANE delta-LACTONE] | 103
43 | C[C@@H]1C(=O)O[C@H]2C[C@@]34[C@H]5C[C@@H](C(C)(C)C)[C@]36[C@@H](OC(=O)[C@@H]6O)O[C@@]4(C(=O)O5)[C@]21O | 94.4
44 | COc1ccc([C@@H](C)C(=O)c2ccc(O)cc2O)cc1 | 112
45 | CC1(COc2ccc3c(c2)ncn3-c2ccc3cccc(N4CCC(N)CC4)c3n2)COC1 | 29.2
46 | C[C@@]12CCc3occc3[C@H]1CC[C@@]13C[C@@H](CC[C@H]12)[C@@](O)(CO)C3 | 89.6
47 | COc1c(-c2ccccc2)oc2c(ccc3occc32)c1=O | 97.3
48 | O[C@H]1[C@H](O)[C@@H](O)C2OC[C@H]1O2 | 110
49 | COc1ccc(-c2ccc3c(N4CCOCC4)nc(N4C[C@@H](C)O[C@@H](C)C4)nc3n2)cc1CO | 30.1
50 | COc1ccc(-c2ccc3c(N4CCOC[C@@H]4C)nc(N4CCOC[C@@H]4C)nc3n2)cc1CO | 23.6
51 | O=C(O)C(S)C(S)C(=O)O (stereo unspecified) | 115
52 | O=C1c2ccccc2C(=O)c2c1ccc(O)c2O | 95.7
53 | COc1ccc2c(=O)c(-c3cc4c(cc3OC)OCO4)coc2c1 | 99.7
54 | COc1ccc(-c2c(O)c3c(OC)c4c(cc3oc2=O)OC(C)(C)C=C4)cc1 | 93.5
55 | CC[C@H](/C=C/[C@@H](C)[C@H]1CC[C@H]2[C@@H]3CC=C4C[C@@H](O)CC[C@]4(C)[C@H]3CC[C@]12C)C(C)C | 107
56 | CC(C)=CCCC1(C)C=Cc2c(O)c3c(c(CC=C(C)C)c2O1)OC12C(=CCCC1C(C)(C)O[C@@]2(C/C=C(\C)C(=O)O)C(=O)O)C3=O (stereo partly specified) | 103
